Assay outcomes from PubChem BioAssay.
phage Ecoli inh: E. coli growth loss with phage present; growth absorbance; inhibition, % at 11.9 µM; 360,000 tested, 0.26% active; AID 651602; in the data active = inhibition above about 11%
E coli growth-1: E. coli growth inhibition; 330,000 tested, 0.21% active; Escherichia coli growth, OD600, 23 h; stronger effect = lower value; OD600 absorbance (test concentration not listed); AID 1053175;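 active = OD600 absorbance below the run mean of sample wells minus 3.6 SD, in any replicate, cut at about 0.56 in these data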
E coli growth-2: counter-screen for AddAB inhibitors: E. coli growth inhibition; 330,000 tested, 0.27% active; inhibition, % at 11.9 µM; AID 449728; E. coli V3065 growth, OD600 absorbance, 18 h;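 active = inhibition above the campaign's mean inhibition across all tested compounds plus 3 SD, cut at about 9.9% in these data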;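 also: uninfected addAB+ strain grown without phage in ampicillin broth; 0% = DMSO wells and 100% = ciprofloxacin 0.95 µg/ml wells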
Tat export inh: blocks Tat-dependent protein export in E. coli | E. coli MC4100 TorA-mCherry Tat export, fluorescence | inhibition, % at 10 µM | 340,000 tested, 0.036% active;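 active = mean replicate inhibition at least 50% and at least half of replicates individually reaching 50%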;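 also: exported cargo escapes ClpAP degradation while cytoplasmic cargo is degraded and loses fluorescence; 0% = median of neutral control wells and 100% = median of NaSCN control wells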
AddAB inh: less growth of phage-infected E. coli with AddAB | E. coli expressing H. pylori AddAB, absorbance growth | inhibition, % at 11.9 µM | 330,000 tested, 0.29% active | AID 435030; in the data active = inhibition above about 12%;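 also: 0% = vehicle wells of infected cells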
AddAB conf: confirmation screen: growth loss of phage-infected E. coli expressing H. pylori AddAB. E. coli V3065 expressing H. pylori AddAB, T4 phage, OD; T4 phage with gene 2 nonsense mutations. inhibition, % at 11.9 µM. 880 tested, 64% active. shares compounds with AddAB inh. AID 488942;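 active = mean inhibition above a set limit taken from the earlier primary screen, cut at about 13% in these data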;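 also: higher means less bacterial growth since AddAB block lets phage replicate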
RecBCD counter: counter-screen: growth loss of RecBCD+ E. coli with mutant T4 phage; AID 488955; E. coli V66 + mutant T4 phage, OD growth; inhibition, % at 11.9 µM; 880 tested, 73% active; shares compounds with AddAB inh;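 active = mean inhibition above the mean of solvent-only control wells plus 3 SD, cut at about 4% in these data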;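 also: optical density read after an 18 h incubation at 37 °C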
bact viab count: reduces bacterial viability, AddAB inhibitor counter-screen. 880 tested, 35% active. inhibition, % at 11.9 µM. shares compounds with AddAB inh. absorbance (AddAB counterscreen); in the data active = inhibition above about 25%
* marks the source's active call; other numbers are inactive results; / = no result given. A selection: hits, their analogues and other compounds. The true share with any hit is near 0.51%.

SMILES	phage Ecoli inh	E coli growth-1	E coli growth-2	Tat export inh	AddAB inh	AddAB conf	RecBCD counter	bact viab count
COc1ccc2[nH]c3c(c2c1)CCNC3c1ccc([N+](=O)[O-])o1 (stereo unspecified)	4	/	10*	5	41*	14*	3	1
CC1(C(=O)N/N=C/c2ccccc2)CC1(Br)Br (stereo unspecified)	-3	/	97*	2	97*	-2	0	-4
O=C(CSc1nc2ccccc2[nH]1)Nc1ccc2c(c1)CCC2	5	0.61	7	-17	18*	3	5.2*	3
CC(=O)NC1CCCN(O)C(=O)/C=C(\C)CCOC(=O)C(NC(C)=O)CCCN(O)C(=O)/C=C(\C)CCOC(=O)C(NC(C)=O)CCCN(O)C(=O)/C=C(\C)CCOC1=O (stereo unspecified)	/	/	16*	/	21*	14*	15*	6
CCC[C@@H](CN1CCC[C@H]1CN1C(N)=NC[C@H]1CC(C)C)N1C[C@@H]([C@H](C)CC)N(CCc2ccc(Cl)c(Cl)c2)C1=N	4	0.078*	16*	-1	13*	-9	2	-7
O=C1CN(C(=O)C=Cc2cccc(Cl)c2)c2ccccc2N1	/	0.7	/	/	/	/	/	/
Cc1ccc(C)c(/C=C/C(=O)c2ccccc(=O)c2O)c1	8	0.67	12*	-1	15*	2	6.5*	-1
COC(=O)CC1C(C(=O)OC)ON2OC(C(=O)OC)C(C(=O)OC)C12 (stereo unspecified)	4	0.69	-2	1	0	/	/	/
Cc1cc(Nc2ccccc2)nc(NCc2ccccc2)n1	4	0.6	4	0	4	/	/	/
O=C(CNC(=S)N(CCCN1CCOCC1)Cc1cccs1)NCCN1CCOCC1	2	0.67	2	-3	5	/	/	/
C#CCOCCOCCOCCNc1nc(N2CCN(C(=O)C(CCC(=O)O)n3cc(C(N)C(C)CC)nn3)CC2)nc(N2CCN(C(=O)C(Cc3cc4ccccc4[nH]3)n3cc(C(N)C(C)CC)nn3)CC2)n1 (stereo unspecified)	/	0.66	/	/	/	/	/	/
O=C(NCCSc1c[nH]c2ccccc12)c1ccco1	2	0.71	27*	-9	81*	-1	2	1
O=C(NC1C2CC3CC(C2)CC1C3)c1ccc2c(c1)OCO2 (stereo unspecified)	-3	0.66	-1	5	3	/	/	/
CCCCC(=O)NC(c1ccc(OC)c(OC)c1)c1c(O)ccc2ccccc12 (stereo unspecified)	/	0.65	-1	4	1	/	/	/
OCCNc1nc(Nc2ccccc2)nc2ccccc12	-1	0.67	-2	-6	-3	/	/	/
COc1ccc(C2C=CCN(C(=O)C3CC3)C(Cc3ccccc3)C(=O)N2Cc2ccc(F)cc2)cc1 (stereo unspecified)	/	0.72	/	/	/	/	/	/
CSc1nc(N)nc2c1ncn2CC(=O)NCC(c1ccccc1)c1ccccc1	2	0.7	-2	4	1	/	/	/
COc1cc(C=CC(=O)NNc2c(F)c(F)cc(F)c2F)ccc1OC(F)F	/	0.69	/	/	/	/	/	/
O=C(Nc1nnc(-c2ccco2)o1)c1cccc(Cl)c1	-4	0.69	0	-6	15*	0	-2	-4
CC1CCCN(Cc2nc3c(c(=O)n(C)c(=O)n3C)n2Cc2c(F)cccc2Cl)C1 (stereo unspecified)	-1	0.78	16*	-11	99*	-1	1	-2
O=C(Nc1nnc(-c2cccs2)o1)c1cccc(F)c1	8	0.35*	5	12	16*	9	14*	7
Cc1ccc(C(=O)NC(=Cc2ccc(-c3cccc([N+](=O)[O-])c3)o2)C(=O)NC(C)(C)C)cc1	/	0.7	/	/	/	/	/	/
CC1(C)OC2C(CO)OC(n3cnc4c(N)ncnc43)C2O1 (stereo unspecified)	/	0.67	/	/	/	/	/	/
Cc1ccnc2c1ccc1c(C)ccnc12	/	0.28*	37*	8	39*	70*	25*	20
CC(C)(C)NC(=O)C(=Cc1ccco1)c1ccccc1	/	0.73	/	/	/	/	/	/
SMILES	phage Ecoli inh	E coli growth-1	E coli growth-2	Tat export inh	AddAB inh	AddAB conf	RecBCD counter	bact viab count
O=C(NNC(=O)C1CCN(S(=O)(=O)c2ccccc2C(F)(F)F)CC1)c1ccccc1O	9	0.69	10	-24	14*	13*	8.8*	11
COc1ccc(S(=O)(=O)N2CCOC2CNC(=O)C(=O)NCCc2ccccc2)cc1OC (stereo unspecified)	1	0.79	-2	-9	-2	/	/	/
CCC[C@@H](CN1CCC[C@H]1CN1C(N)=NC[C@@H]1Cc1ccccc1)N1C[C@@H]([C@H](C)CC)N(CCCC2CCCC2)C1=N	/	/	22*	96*	26*	14*	13*	11
CCOC(=O)c1csc(N)n1	3	0.66	0	-15	1	/	/	/
Cn1nc([N+](=O)[O-])c(C(C#N)c2ccccn2)c(Cl)c1=O (stereo unspecified)	6	0.68	9	3	13*	41*	6.1*	22
CN1/C(=C/c2cc[n+](C)c3ccccc23)C=Cc2ccccc21	/	0.34*	/	-161	/	/	/	/
CCc1nnc(NS(=O)(=O)c2ccc(N/C=C/C(=O)c3ccc(C)cc3)cc2)s1	4	/	11*	-7	17*	0	1	1
CC(NC(=O)NC1CCCCC1)C(c1cccs1)N1CCN(C)CC1 (stereo unspecified)	1	0.73	8	-13	85*	1	0	-4
Nc1nc(=S)c2ncn(C3CCCCC3)c2[nH]1	2	0.68	/	-8	/	/	/	/
CCCCN1C(=N)N([C@@H](CN2CCC[C@H]2CN2C(N)=NC[C@@H]2Cc2ccccc2)C(C)C)C[C@H]1Cc1ccccc1	2	/	1	5	1	/	/	/
CC1=NN(C(=O)c2ccc(Cn3cc(Br)c([N+](=O)[O-])n3)o2)C(O)(C(F)(F)F)C1 (stereo unspecified)	9	0.67	8	-3	18*	8	3	5
CCOC(=O)c1[nH]c2ccccc2c1NC(=O)C(CC)CC	2	0.71	11*	12	63*	-3	0	-2
COC(=O)C1=C(C(=O)OC)C2Nc3ccccc3[C@@]23CC(C(=O)OC)N(C(=O)NC2CCCCC2)C3=N1 (stereo partly specified)	/	0.69	/	/	/	/	/	/
CCOC(=O)c1cn(C2CC2)c2c(F)c(NCCCN(C)C)c(F)cc2c1=O	1	0.65	8	1	13*	13*	1	4
COCCN1C(=NCCCOC(C)C)NC(c2ccccc2)C(C(=O)OC)=C1C (stereo unspecified)	/	0.71	/	/	/	/	/	/
CC(C)c1c(C(=O)N/N=C/c2ccc3c(c2)OCO3)nnn1-c1nonc1N	-2	/	-2	3	5	/	/	/
Cc1nc2ccccc2c(=O)n1/N=C/c1ccc([N+](=O)[O-])o1	/	/	8	/	9	/	/	/
CCCN1CCN(C(=O)c2cc3c(s2)-c2ccccc2OC3)CC1	8	0.72	13*	1	15*	23*	7.3*	16
O=C(CCNC(=O)c1ccco1)Nc1cccc(Br)c1	3	0.67	2	-7	14*	7	4	1
